Measurements as given in PubChem BioAssay (EPA / NIEHS).
Several values for one entry are separate records, joined by “and”; a condition that tells them apart may be missing. Identical values can stand only once. Results filed as inconclusive are left out. Some structures have more than one record in an assay (separate samples or runs), and their calls can disagree. Activity calls are given as the source filed them. How the source made its calls: active means hit-call score of the fitted dose curve at least 0.9, where 1 is the maximum; inconclusive means response in the unintended direction; inactive means score below 0.9.

Key:
[1] = ATG_XTT_Cytotoxicity: Cytotoxicity Assessment in the Attagene TRANS-FACTORIAL HepG2 Assay (AID 2283584)
How it was run: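 Cells: human HepG2, transiently transfected with MRTU reporter constructs. Exposure 24 h. Readout: XTT, cell number. Baseline/neg ctrl DMSO; loss-of-signal scored.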

[2] = molecular target: Cellular tumor antigen p53 (Homo sapiens) (UniProt P04637); assay: TOX21_p53_BLA_p3_ratio: Tox21 HCT-116 p53 Agonism Beta-lactamase Assay, Ratio, Phase 3 (AID 2283596)
Sequence of Cellular tumor antigen p53 (Homo sapiens) (P04637 whole entry, looked up): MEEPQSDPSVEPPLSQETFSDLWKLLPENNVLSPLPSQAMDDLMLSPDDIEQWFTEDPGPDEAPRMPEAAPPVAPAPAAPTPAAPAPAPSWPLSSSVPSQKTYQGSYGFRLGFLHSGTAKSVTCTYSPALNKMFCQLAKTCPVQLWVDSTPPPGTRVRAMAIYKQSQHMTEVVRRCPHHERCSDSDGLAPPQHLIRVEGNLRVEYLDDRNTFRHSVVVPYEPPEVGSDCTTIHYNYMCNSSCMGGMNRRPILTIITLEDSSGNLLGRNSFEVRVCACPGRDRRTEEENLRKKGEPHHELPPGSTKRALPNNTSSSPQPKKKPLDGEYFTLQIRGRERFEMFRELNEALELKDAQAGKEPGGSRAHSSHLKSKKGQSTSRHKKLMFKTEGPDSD
How it was run: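 Cells were seeded at 4000/well, rested 5 h at 37C, then dosed with DMSO compound solutions (217-fold dilution) for 16 h. CCF4-AM substrate was loaded for 2 h at room temperature, and the 460/530 nm emission ratio was fitted for gain of signal versus DMSO.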

[3] = TOX21_p53_BLA_p4_viability: Viability Assessment in the Tox21 HCT-116 p53 Agonism Beta-lactamase Assay, Phase 4 (AID 2283597);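 further: hits lower the luminescence signal meaning cytotoxicity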
How it was run: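 Readout: ATP luminescence (CellTiter-Glo), measured 30 min after reagent addition at RT. The reagent followed a 2 h CCF4-AM incubation, and the cells had been exposed to compound for 16 h at 37C.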

[4] = molecular target: Cellular tumor antigen p53 (Homo sapiens) (UniProt P04637); assay: TOX21_p53_BLA_p5_ratio: Tox21 HCT-116 p53 Agonism Beta-lactamase Assay, Ratio, Phase 5 (AID 2283599)
How it was run: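 HCT-116 cells carrying a p53-inducible beta-lactamase reporter were seeded at 4000 cells/well and dosed after 5 h with compound in DMSO (217-fold dilution). After 16 h at 37C, CCF4-AM substrate was added for 2 h, and the 460/530 nm emission ratio was scored as gain-of-signal versus DMSO.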

[5] = TOX21_p53_BLA_p5_viability: Viability Assessment in the Tox21 HCT-116 p53 Agonism Beta-lactamase Assay, Phase 5 (AID 2283600)
How it was run: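 Workflow: seed 4000 cells per well, wait 5 h, add compounds (DMSO, 217-fold dilution), incubate 16 h, load CCF4-AM 2 h, add CellTiter-Glo, read luminescence after 30 min.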

[6] = molecular target: Cellular tumor antigen p53 (Homo sapiens) (UniProt P04637); assay: TOX21_p53_BLA_p4_ratio: Tox21 HCT-116 p53 Agonism Beta-lactamase Assay, Ratio, Phase 4 (AID 2283601)
How it was run: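 HCT116 cells carrying an inducible beta-lactamase reporter were plated at 4000 cells/well, rested 5 h, then exposed to compounds in DMSO (217-fold dilution) for 16 h at 37C. CCF4-AM substrate was loaded 2 h at room temperature; 460/530 nm emission ratio scored gain-of-signal versus DMSO.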

[7] = TOX21_p53_BLA_p2_viability: Viability Assessment in the Tox21 HCT-116 p53 Agonism Beta-lactamase Assay, Phase 2 (AID 2283591);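 further: compound exposure lasted 16 h at 37 °C; actives lower the ATP signal meaning cytotoxicity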
How it was run: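 HCT-116 p53-bla cells (4000/well) rested 5 h at 37C, then received compounds in DMSO (217-fold dilution) for 16 h at 37C, 5% CO2. After the CCF4 read, CellTiter-Glo was added; ATP luminescence was read after 30 min at room temperature.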

[8] = molecular target: Cellular tumor antigen p53 (Homo sapiens) (UniProt P04637); assay: TOX21_p53_BLA_p2_ratio: Tox21 HCT-116 p53 Agonism Beta-lactamase Assay, Ratio, Phase 2 (AID 2283592)
How it was run: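 Plated HCT116 p53-bla cells (4000/well) received compound after 5 h, then 16 h at 37C/5% CO2. CCF4-AM added, 2 h RT. Ratio of 460 to 530 nm emission taken as the p53 reporter signal.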

[9] = TOX21_p53_BLA_p3_viability: Viability Assessment in the Tox21 HCT-116 p53 Agonism Beta-lactamase Assay, Phase 3 (AID 2283593);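 further: cells exposed to compound for 16 h before reading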
How it was run: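 HCT-116 cells (4000/well) rested 5 h at 37C, then got DMSO compounds by pin tool (217-fold dilution) for 16 h at 37C, 5% CO2. After the bla read, CellTiter-Glo was added and luminescence read at 30 min, room temperature.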

Measured: AC50

O=c1[nH]c2ccccc2c(=O)o1
not listed: [7] | [8] | [9]
inactive: all other assays above

COC(N)=O
not listed: [2] | [5]
inactive: all other assays above

C/C(=N\NC(=O)Nc1cc(F)cc(F)c1)c1ncccc1C(=O)O
not listed: [3] | [4] | [6]
inactive: all other assays above

FC(F)(F)c1ccc(Cl)cc1
inactive: [1] | [9] | [2] | [4] | [6]

CCCCOCC1CO1 (stereo not given)
not listed: [3] | [7] | [9]
inactive: all other assays above

C=C(C)C(=O)OCC1CO1 (stereo not given)
not listed: [8]
inactive: all other assays above

N#Cc1c(-c2ccc(Cl)cc2)[nH]c(C(F)(F)F)c1Br
inactive: [1]

NNC(N)=S
not listed: [5]
inactive: all other assays above

C=CC(=O)OCC(CC)(COC(=O)C=C)COC(=O)C=C
inactive: [1] | [2] | [4] | [6]
active: [7] 46.1 µM and 95.1 µM | [9] 69.2 µM and 16.2 µM | [3] 75.7 µM and 97.1 µM | [5] 85.1 µM and 89.1 µM | [6] 69.1 µM

CCCCOCCOP(=O)(OCCOCCCC)OCCOCCCC
not listed: [2] | [4] | [8]
inactive: all other assays above

CO/N=C(/C(=O)OC)c1ccccc1COc1ccccc1C
active: [8] 27.1 µM
inactive: all other assays above

CC1=C(C(=O)Nc2ccccc2)S(=O)(=O)CCO1
inactive: [1] | [7] | [3] | [5]
active: [4] 15.8 µM | [6] 21 µM

COP(=O)(O)OC
active: [5] 85.6 µM
not listed: [3] | [4]
inactive: all other assays above

O=NN1CCCC1
not listed: [1] | [3]
inactive: all other assays above

CNC(=O)Oc1ccc(N(C)C)c(C)c1
inactive: [2] | [4] | [5] | [6]

O=S1(=O)OCC2C(CO1)C1(Cl)C(Cl)=C(Cl)C2(Cl)C1(Cl)Cl (stereo not given)
not listed: [8]
inactive: all other assays above

O=c1ssc(Cl)c1Cl
active: [9] 73.7 µM | [2] 61.2 µM
not listed: [3] | [4]
inactive: all other assays above

CCCCC(CC)COC(=O)c1c(Br)c(Br)c(Br)c(Br)c1C(=O)OCC(CC)CCCC (stereo not given)
inactive: [8] | [2] | [4] | [6]

CCN(CC)C1CCCCC1
not listed: [1] | [3] | [7]
inactive: all other assays above

CC(C)Nc1ccc(Nc2ccccc2)cc1
active: [7] 46.1 µM and 45.9 µM and 23 µM | [2] 66.1 µM and 76.4 µM and 31.5 µM | [3] 46.1 µM and 45.9 µM and 19.2 µM | [4] 66.4 µM and 78.4 µM and 24 µM | [6] 14.9 µM
inactive: [1] | [9] | [5] | [6]

Cc1c([N+](=O)[O-])cc2c(c1[N+](=O)[O-])C(C)(C)CC2(C)C
inactive: [1] | [2] | [5] | [6]

O=C(CBr)OCc1ccccc1
inactive: [1] | [7] | [2] | [5]

CCOP(=S)(NC(C)C)Oc1ccccc1C(=O)OC(C)C (stereo not given)
active: [3] 33.5 µM
not listed: [2] | [8]
inactive: all other assays above

CC(=O)CCc1ccc2c(c1)OCO2
inactive: [1] | [2] | [4] | [5]

c1ccc2c(c1)sc1ccccc12
not listed: [8]
inactive: all other assays above

CCCCN(CC)C(=O)SCCC
not listed: [1] | [8]
inactive: all other assays above

Cc1ccc2c(c1N)C(=O)c1ccccc1C2=O
inactive: all assays above

CC1(C)CN=C(NN=C(/C=C/c2ccc(C(F)(F)F)cc2)/C=C/c2ccc(C(F)(F)F)cc2)NC1
active: [7] 14.7 µM | [9] 31.6 µM | [2] 39.5 µM | [4] 44.7 µM | [5] 46.1 µM
inactive: [1] | [3] | [6]
